Measured values as given in PubChem BioAssay.
Active and inactive are the calls of the source.

How the values were obtained:
Albumin (Bos taurus) = Albumin (Bos taurus) (UniProt P02769); assay: compounds binding labelled BSA control protein – biochemical, small-molecule microarray, Alexa647 label, 635/667 nm fluorescence, artefact control for SMM control protein annotation, profiling panel (AID 1118); details: BSA-A647 binding, fluorescence 635 nm, higher = more signal;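 note: score merges 667 nm emission intensity and signal-to-noise per printed compound spot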
Albumin (Bos taurus), sequence (P02769 whole entry, looked up): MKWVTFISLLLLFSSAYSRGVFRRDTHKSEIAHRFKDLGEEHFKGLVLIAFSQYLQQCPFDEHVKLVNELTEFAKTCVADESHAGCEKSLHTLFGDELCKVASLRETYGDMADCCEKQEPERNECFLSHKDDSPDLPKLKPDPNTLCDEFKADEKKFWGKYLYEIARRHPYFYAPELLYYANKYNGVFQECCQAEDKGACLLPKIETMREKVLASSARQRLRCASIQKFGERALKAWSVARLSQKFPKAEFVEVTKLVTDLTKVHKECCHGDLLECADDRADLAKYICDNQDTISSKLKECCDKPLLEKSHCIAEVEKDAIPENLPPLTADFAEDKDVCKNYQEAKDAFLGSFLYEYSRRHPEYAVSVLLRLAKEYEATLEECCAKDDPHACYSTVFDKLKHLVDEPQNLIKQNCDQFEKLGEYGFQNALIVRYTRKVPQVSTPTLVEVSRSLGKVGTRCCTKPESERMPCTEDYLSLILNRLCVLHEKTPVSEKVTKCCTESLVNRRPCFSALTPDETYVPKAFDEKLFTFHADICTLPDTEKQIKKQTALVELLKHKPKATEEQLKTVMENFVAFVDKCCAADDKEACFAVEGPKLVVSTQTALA

[1] = probe aXIP binding to arrayed compounds – biochemical, NeuroSMM set, 635/667 nm fluorescence, primary screen (AID 1119); details: small-molecule microarray, higher = more signal, called active from +8 up or from −8 down;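 note: probe is the protein aXip251-270 applied at 1 µg/mL to compound-printed slides; binding of probe to printed compounds measured as 667 nm fluorescence plus signal to noise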
[2] = probe aNOTCH3 binding on compound microarray – biochemical, small-molecule microarray, 635/667 nm fluorescence, primary screen (AID 1120); details: higher = more signal;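 note: probe is a biotin-tagged antibody raised against NOTCH3 rather than NOTCH3 protein; score merges spot fluorescence near 667 nm with spot signal to noise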
[3] = probe aNOTCH2 binding on compound microarray – biochemical, small-molecule microarray, 635/667 nm fluorescence, primary screen (AID 1121); details: higher = more signal;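 note: score merges feature fluorescence read at 667 nm with its signal to noise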
[4] = biological target: Carbonic anhydrase 2 (Homo sapiens) (UniProt P00918); assay: compounds binding carbonic anhydrase 2 – biochemical, small-molecule microarray, Alexa647-labelled CAII, profiling panel (AID 1122); details: CAII-A647 binding fluorescence, higher = more signal
[5] = COS7 lysate on small-molecule microarray, probe aHis, 635 nm (AID 1123); details: COS7 cell lysate, fluorescence, higher = more signal;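 note: z-score combines 667nm fluorescence intensity with signal-to-noise per printed compound spot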
[6] = probe aLAP1 signal on lysate-treated microarray – cell lysate, small-molecule microarray, COS7 lysate, primary screen (AID 1124); details: probe aLAP1, fluorescence, higher = more signal;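 note: lysate comes from COS7 cells expressing LAP1 and is applied at 0.3 µg/mL; score merges spot fluorescence near 667 nm with signal-to-noise over triplicate slides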
Sam68 (KHDRBS1) = assay: compounds binding KHDRBS1 protein – biochemical, small-molecule microarray, 635 nm fluorescence, primary screen (AID 1125); details: higher = more signal;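 note: score merges 667 nm channel intensity with signal to noise over triplicate slides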
[7] = tested on: Chordin-like protein 2 (CHRDL2); assay: compounds binding chordin-like 2 – biochemical, small-molecule microarray, 635 nm fluorescence, primary screen (AID 1126); details: fluorescence 635 nm, higher = more signal;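 note: printed compound slides probed with Chrdl2 protein at 4 µg/mL for 1 h at 4 C; score merges 667 nm emission intensity with signal to noise over three replicate slides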
[8] = biological target: Concanavalin-A (Canavalia ensiformis) (UniProt P02866); assay: compounds binding concanavalin A lectin – biochemical, small-molecule microarray, Alexa647 label, 635 nm, artefact control for SMM control protein annotation, primary screen (AID 1127); details: ConA-A647 binding fluorescence, higher = more signal;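 note: z combines 667 nm emission intensity with signal-to-noise across three replicate slides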
Concanavalin-A (Canavalia ensiformis), sequence (P02866 whole entry, looked up): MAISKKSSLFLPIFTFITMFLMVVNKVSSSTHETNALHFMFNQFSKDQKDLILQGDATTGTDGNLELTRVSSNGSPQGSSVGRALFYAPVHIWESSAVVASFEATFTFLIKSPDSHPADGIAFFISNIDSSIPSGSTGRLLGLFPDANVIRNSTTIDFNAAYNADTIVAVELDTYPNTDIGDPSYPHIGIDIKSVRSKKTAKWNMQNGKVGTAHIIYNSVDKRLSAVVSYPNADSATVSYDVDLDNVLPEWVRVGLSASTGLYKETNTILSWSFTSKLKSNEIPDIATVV

[9] = compounds binding Alexa647 anti-His antibody – biochemical, small-molecule microarray, 635 nm fluorescence, artefact control for SMM control protein annotation, primary screen (AID 1128); details: higher = more signal;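 note: score merges feature fluorescence with signal-to-noise for each printed compound spot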
[10] = tested on: Human papillomavirus type 1a E7 protein (residues 1-88); assay: HPV1a E7 small-molecule binders, primary screen, biochemical, small-molecule microarray, residues 1-88, 635 nm (AID 1129); details: small-molecule microarray binding, fluorescence 635 nm; higher = more signal
[11] = biological target: Focal adhesion kinase 1 (Homo sapiens) (UniProt Q05397); assay: PTK2 protein binding on printed compound slides – biochemical, small-molecule microarray, 635/667 nm fluorescence, BSA, DTT, primary screen (AID 1130); details: 635 nm fluorescence, higher = more signal;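 note: composite of spot emission at 667 nm and signal to noise over triplicate slides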
Focal adhesion kinase 1 (Homo sapiens), sequence (Q05397 whole entry, looked up): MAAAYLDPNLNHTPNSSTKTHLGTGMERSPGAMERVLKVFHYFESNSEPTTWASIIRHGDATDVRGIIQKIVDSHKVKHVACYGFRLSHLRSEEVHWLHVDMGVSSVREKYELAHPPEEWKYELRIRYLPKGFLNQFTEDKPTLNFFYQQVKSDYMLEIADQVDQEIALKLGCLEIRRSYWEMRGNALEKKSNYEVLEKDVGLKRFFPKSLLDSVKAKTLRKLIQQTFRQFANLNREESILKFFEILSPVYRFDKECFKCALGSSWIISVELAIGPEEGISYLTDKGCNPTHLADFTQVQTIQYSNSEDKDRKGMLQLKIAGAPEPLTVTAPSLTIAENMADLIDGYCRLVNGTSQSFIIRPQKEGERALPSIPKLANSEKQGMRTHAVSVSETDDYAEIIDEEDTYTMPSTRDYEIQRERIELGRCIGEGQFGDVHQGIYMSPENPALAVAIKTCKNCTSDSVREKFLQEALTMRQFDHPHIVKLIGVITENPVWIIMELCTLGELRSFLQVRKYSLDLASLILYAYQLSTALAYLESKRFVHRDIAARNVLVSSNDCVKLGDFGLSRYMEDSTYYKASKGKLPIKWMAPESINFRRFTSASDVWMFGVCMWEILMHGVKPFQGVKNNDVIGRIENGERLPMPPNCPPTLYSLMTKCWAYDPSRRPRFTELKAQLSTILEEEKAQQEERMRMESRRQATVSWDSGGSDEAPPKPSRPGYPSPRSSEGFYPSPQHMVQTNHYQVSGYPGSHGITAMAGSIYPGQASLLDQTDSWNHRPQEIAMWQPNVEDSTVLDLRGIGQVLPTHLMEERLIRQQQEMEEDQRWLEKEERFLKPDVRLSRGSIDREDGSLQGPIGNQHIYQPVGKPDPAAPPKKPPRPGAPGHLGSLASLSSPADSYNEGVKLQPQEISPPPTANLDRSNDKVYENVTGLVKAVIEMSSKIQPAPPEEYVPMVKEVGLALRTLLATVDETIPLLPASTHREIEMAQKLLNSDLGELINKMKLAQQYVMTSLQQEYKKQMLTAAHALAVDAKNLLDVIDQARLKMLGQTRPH

[12] = tested on: Fibrinogen (Alexa647-labelled); assay: Alexa647-fibrinogen binding to printed small molecules – biochemical, small-molecule microarray, 635/667 nm fluorescence, artefact control for SMM control-protein annotation, profiling panel (AID 1131); details: fibrinogen-A647 binding fluorescence, higher = more signal;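 note: z-score merges 667 nm fluorescence with per-spot signal-to-noise over triplicate slides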
[13] = biological target: Follistatin (Homo sapiens) (UniProt P19883); assay: FST protein binding to printed compounds – biochemical, small-molecule microarray, 635/667 nm fluorescence, primary screen (AID 1132); details: 635 nm fluorescence, higher = more signal
Follistatin (Homo sapiens), sequence (P19883 whole entry, looked up): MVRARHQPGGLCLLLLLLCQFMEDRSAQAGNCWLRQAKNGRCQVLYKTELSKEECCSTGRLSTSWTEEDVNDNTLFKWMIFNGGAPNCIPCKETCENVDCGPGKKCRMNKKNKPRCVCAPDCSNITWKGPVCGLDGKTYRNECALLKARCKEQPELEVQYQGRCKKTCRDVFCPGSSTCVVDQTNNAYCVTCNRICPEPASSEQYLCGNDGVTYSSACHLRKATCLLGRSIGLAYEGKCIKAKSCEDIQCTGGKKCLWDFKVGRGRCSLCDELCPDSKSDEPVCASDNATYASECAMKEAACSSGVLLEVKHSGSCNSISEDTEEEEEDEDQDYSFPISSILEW

[14] = biological target: Fibroblast growth factor 2 (Homo sapiens) (UniProt P09038); assay: basic fibroblast growth factor binding to printed compounds – biochemical, small-molecule microarray, 635/667 nm fluorescence, primary screen (AID 1133); details: FGF2, fluorescence 635/667, higher = more signal
Fibroblast growth factor 2 (Homo sapiens), sequence (P09038 whole entry, looked up): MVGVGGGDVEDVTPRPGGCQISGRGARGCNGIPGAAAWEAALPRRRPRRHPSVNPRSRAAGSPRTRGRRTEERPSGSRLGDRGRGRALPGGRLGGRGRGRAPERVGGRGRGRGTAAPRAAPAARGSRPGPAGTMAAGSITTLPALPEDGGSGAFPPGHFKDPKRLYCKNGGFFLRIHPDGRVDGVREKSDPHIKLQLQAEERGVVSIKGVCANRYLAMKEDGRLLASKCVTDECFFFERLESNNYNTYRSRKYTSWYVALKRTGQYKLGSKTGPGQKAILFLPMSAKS

[15] = JC-1 mitochondrial potential readout, lung cancer cells – cell-based, A549, JC-1 fluorescence, basal, 24 h, 100 nL, profiling panel (AID 1138); details: higher = more signal;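 note: A549 lung adenocarcinoma cells under basal conditions with no added stimulus; test concentration not given here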
Lefty1 = Lefty1 protein binding to printed compounds – biochemical, small-molecule microarray, 635/667 nm fluorescence, primary screen (AID 1139); details: fluorescence 635/667, higher = more signal
[16] = tested on: wheat germ agglutinin (Triticum aestivum), Alexa647-labelled; assay: Alexa647-WGA lectin binding to printed small molecules – biochemical, small-molecule microarray, 635/667 nm fluorescence, artefact control for SMM control-protein annotation, profiling panel (AID 1140); details: WGA-A647 binding, 635 nm fluorescence, higher = more signal;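 note: score merges 667 nm feature emission with signal to noise over triplicate slides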
[17] = biological target: Luciferin 4-monooxygenase (Photinus pyralis) (UniProt P08659); assay: inhibition of purified Photinus pyralis luciferase – biochemical, luminescence, purified enzyme, 2006 set, primary screen (AID 1141); details: purified firefly luciferase, SteadyGlo luminescence, 30 min; higher = more signal, called active from +8 up or from −8 down;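 note: cell-free assay with purified firefly luciferase at 100 ng per well in PBS; test concentration not given here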
Luciferin 4-monooxygenase (Photinus pyralis), sequence (P08659 whole entry, looked up): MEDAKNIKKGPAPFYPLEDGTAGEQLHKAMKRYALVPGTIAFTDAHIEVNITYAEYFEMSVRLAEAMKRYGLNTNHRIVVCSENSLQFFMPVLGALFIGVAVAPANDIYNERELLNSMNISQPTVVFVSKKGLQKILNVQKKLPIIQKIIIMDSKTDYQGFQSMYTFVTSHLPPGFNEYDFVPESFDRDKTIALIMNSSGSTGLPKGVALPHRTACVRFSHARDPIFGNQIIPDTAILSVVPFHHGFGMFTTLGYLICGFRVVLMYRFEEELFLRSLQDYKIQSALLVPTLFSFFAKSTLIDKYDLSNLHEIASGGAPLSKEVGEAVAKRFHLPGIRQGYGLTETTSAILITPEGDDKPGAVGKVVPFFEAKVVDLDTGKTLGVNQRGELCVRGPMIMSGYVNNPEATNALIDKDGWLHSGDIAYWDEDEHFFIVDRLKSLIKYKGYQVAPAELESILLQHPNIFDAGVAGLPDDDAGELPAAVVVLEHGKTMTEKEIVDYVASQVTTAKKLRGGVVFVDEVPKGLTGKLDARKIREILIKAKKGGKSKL

Compound | composite z-score (Albumin (Bos taurus)) | composite Z-score [1] | composite z-score [2] | composite z-score [3] | composite z-score [4] | composite z-score [5] | composite z-score [6] | composite z-score (Sam68 (KHDRBS1)) | composite z-score [7] | composite z-score [8] | composite z-score [9] | composite z-score [10] | composite z-score [11] | composite z-score [12] | composite z-score [13] | composite z-score [14] | z-score [15] | composite z-score (Lefty1) | composite z-score [16] | z-score [17]
CCC(CC)C(O)C1C=CC2C(=O)N(c3ccccc3)C(=O)C2N1Nc1ccccc1F (stereo not given) | 0.86 | 0.204 (inactive) | 0.188 | 0.001 | 0.604 | 1.83 | 0.261 | 0.865 | 0.118 | 0.949 | 1.62 | 1.16 | 0.869 | 0.94 | 0.337 | -0.557 | -0.231 | 0.128 | 0.416 | 0.211 (inactive)
O=C(NCC(O)CO)C1N=C(c2ccc(OCCCO)cc2)N(c2ccccc2)O1 (stereo not given) | -0.138 | -0.226 (inactive) | -0.0996 | 0.162 | 0.821 | 0.0043 | 1.04 | 1 | 0.157 | 0.53 | 0.703 | 0.697 | -0.102 | 0.0565 | 1.38 | 1.32 | 0.42 | 0.876 | 0.471 | -10.9 (active)
C=CCC(OC(C)=O)[C@@H]1[C@@H](N(Cc2ccc(-c3cccc(C(F)(F)F)c3)o2)C(=O)Cc2ccc(F)cc2)c2cc(OCCCO)ccc2N1C(=O)Cc1ccc2ccccc2c1 (stereo not given in full) | -0.0508 | -0.186 (inactive) | -0.182 | -0.104 | -0.25 | 0.121 | -0.169 | -2.04 | 0.0229 | -0.492 | 0.114 | -1.33 | -0.216 | -0.193 | 0.112 | -0.599 | 0.696 | -0.482 | 0.0382 | -0.442 (inactive)
O=C(NCC(O)CO)[C@@]1(CCS(=O)(=O)c2ccccc2)N=C(c2ccc(OCCCO)cc2)O[C@H]1c1ccccc1 (stereo not given in full) | 0.905 | 1.06 (inactive) | 0.177 | 0.137 | 0.555 | 3.17 | 1.11 | 1.22 | 0.106 | 0.0968 | 1.9 | 1.23 | 1.38 | 0.993 | 1.33 | -0.0831 | -0.503 | -1.02 | 0.762 | -0.845 (inactive)
CC(C)(C)OC(=O)CC[C@]1(C(=O)NCC(O)CO)N=C(c2ccc(OCCCO)cc2)O[C@H]1c1ccccc1N=[N+]=[N-] (stereo not given in full) | 1.02 | 1.33 (inactive) | 0.163 | 0.149 | 0.719 | 3.53 | 1.03 | 0.723 | 0.0058 | 0.715 | 2.42 | 1.01 | 0.696 | 0.953 | 1.38 | 0.581 | 0.739 | -0.41 | 1.3 | -8.87 (active)
COC(=O)[C@@]1(Cc2ccc(OC)cc2)[C@H]2c3cc(C(=O)N4CCCC4)n(Cc4ccc(Cl)c(C(F)(F)F)c4)c3C[C@H]2CN1C(=O)c1ccccc1 | 1.05 | 0.0685 (inactive) | 0.322 | 0.162 | 0.696 | 3.2 | 1.16 | 1.29 | -0.754 | 1.2 | 1.27 | 1.19 | 0.421 | 0.972 | 1.34 | 0.433 | 1.38 | 0.125 | 1.07 | 0.166 (inactive)
OCCCC1=CC(c2ccc(CN3CCCC3)cc2)N(Cc2cccc(OC(F)(F)F)c2)CC1 (stereo not given) | 0.465 | 0.451 (inactive) | 0.0642 | -0.0907 | -0.0985 | 0.251 | -0.309 | -0.0506 | 0.248 | -0.796 | -0.299 | -0.377 | 0.213 | -0.575 | 0.611 | 0.215 | 1.17 | 0.326 | -0.227 | -0.222 (inactive)
COc1ccc([Si](C)(C)[C@@H]2[C@@H](CC(=O)N(CCO)Cc3ccccc3)O[C@]3(C(=O)N(Cc4ccc(I)cc4)c4ccccc43)[C@H]2C)cc1 | -0.596 | 0.317 (inactive) | 0.456 | 0.02 | 0.414 | 0.568 | 0.965 | 0.793 | 1.36 | 0.817 | 1.9 | 0.32 | 0.385 | 0.391 | 1.49 | 1.66 | -0.472 | 1.53 | -0.0349 | 0.249 (inactive)
CN(C)CCCNC(=O)[C@@]1(C)c2ccccc2C(=O)N(Cc2ccc(OC(F)(F)F)cc2)[C@H]1c1ccc(CO)cc1 | 0.548 | 0.0333 (inactive) | -0.139 | -0.0357 | 0.706 | 1.83 | 1.03 | 0.0786 | -0.616 | -0.451 | 0.117 | 0.365 | 0.37 | 0.294 | 0.948 | 0.389 | -0.664 | -0.425 | 0.668 | 0.14 (inactive)
C=C(CCCC)/C(=C/C[C@H](OC(=O)c1ccncc1)c1ccc(OCCO)cc1)c1cnc2ccccc2c1 | 0.667 | -0.0072 (inactive) | 0.0533 | -0.0891 | 0.755 | 1.74 | 0.111 | 1.31 | 1.11 | 1.13 | 2.06 | 1.23 | 0.525 | 0.892 | 1.28 | 1.02 | 2.39 | 1.27 | 1.36 | -1.83 (inactive)
CC(C)N1C(=O)C[C@@](C(=O)NCCN2CCOCC2)(c2ccc([N+](=O)[O-])cc2)[C@H]1c1ccc(CO)cc1 | 0.408 | 1.96 (inactive) | -0.256 | -0.0836 | 0.642 | 2.2 | 1.24 | -0.395 | -1.26 | 0.257 | 2.67 | -0.886 | -0.455 | -0.591 | 0.178 | -0.588 | -0.143 | -0.516 | 0.869 | 1.42 (inactive)
